# Measured values from ChEMBL document CHEMBL5606458, “ASAP - ZIKV NS2B-NS3 protease fluorescence single point” (2024).
# The whole screen tested about 2,700 compounds, of which about 160 (5.9%) showed an effect of 50% or more. What follows is part of a selection rich in strong results, with near analogues and random picks from the rest.
# Molecular target: Nonstructural protein 3 (Zika virus) (UniProt A0A024AXB9)
# [1] = PRVABC59, Concentration 50.0 uM, Number of replicates 1.0
# [2] = PRVABC59, Concentration 15.0 uM, Number of replicates 1.0
# Sequence of Nonstructural protein 3 (Zika virus) (A0A024AXB9 as listed by the source): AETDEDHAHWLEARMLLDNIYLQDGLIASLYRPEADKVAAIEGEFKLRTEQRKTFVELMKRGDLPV
compound,measurement,setting,value
O=Cc1ccc(N2CCC(C(=O)Nc3cc(Cl)cc([N+](=O)[O-])c3O)CC2)cc1,inhibition,[1],93.4%
Cc1cc(-c2nn(C)cc2NC(=O)c2ccccc2C(F)(F)F)[nH]n1,inhibition,"PRVABC59, Concentration 49.5 uM, Number of replicates 2.0, Standard deviation 1.8946804704330402 %",-3.15%
same,inhibition,"PRVABC59, Concentration 99.01 uM, Number of replicates 2.0, Standard deviation 0.666066751064398 %",-1.39%
same,inhibition,"PRVABC59, Concentration 198.0 uM, Number of replicates 2.0, Standard deviation 1.3743584908968294 %",2.3%
O=C(Nc1cnc(Br)c(Cl)n1)c1cc(Cl)ccc1NS(=O)(=O)c1ccc(Oc2ccccc2Cl)cc1,inhibition,[2],20.6%
O=Cc1ccc(N2CCC(C(=O)NCCc3ccc(C(F)(F)F)cc3)CC2)cc1,inhibition,[1],25.7%
CCOC(=O)c1cc(Cn2cc(C3CCNCC3)c(C)n2)on1,inhibition,"PRVABC59, Concentration 49.5 uM, Number of replicates 2.0, Standard deviation 3.597880558823145 %",-0.431%
same,inhibition,"PRVABC59, Concentration 99.01 uM, Number of replicates 2.0, Standard deviation 3.9852172616025077 %",-1.41%
same,inhibition,"PRVABC59, Concentration 198.0 uM, Number of replicates 2.0, Standard deviation 1.6156285466659275 %",-2.54%
CC1(C)[C@H]2CC[C@]1(C)[C@H](NC(=O)C1CCN(c3ccc(C=O)cc3)CC1)C2,inhibition,[1],-4.03%
O=Cc1ccc(N2CCC(C(=O)Nc3cccc(Cl)c3Br)CC2)cc1,inhibition,[1],21%
c1cnc(N2CCOCC2)c(CN2CC[C@H](c3c[nH]c4ccccc34)C2)c1,inhibition,"PRVABC59, Concentration 49.5 uM, Number of replicates 2.0, Standard deviation 0.5816150455075427 %",4.93%
same,inhibition,"PRVABC59, Concentration 99.01 uM, Number of replicates 2.0, Standard deviation 1.6761828626765602 %",10.2%
same,inhibition,"PRVABC59, Concentration 198.0 uM, Number of replicates 2.0, Standard deviation 1.4600963075359947 %",18.9%
Nc1ccc(Cl)c2ncccc12,inhibition,"PRVABC59, Concentration 49.95 uM, Number of replicates 2.0, Standard deviation 10.856665376334321 %",2.86%
same,inhibition,"PRVABC59, Concentration 99.9 uM, Number of replicates 2.0, Standard deviation 9.901328830284072 %",10.8%
Nc1cccc2c(Cl)ccnc12,inhibition,"PRVABC59, Concentration 49.95 uM, Number of replicates 2.0, Standard deviation 13.26082141913299 %",25%
same,inhibition,"PRVABC59, Concentration 99.9 uM, Number of replicates 2.0, Standard deviation 5.807935528538471 %",61.3%
Nc1ccc(Cl)c2cccnc12,inhibition,"PRVABC59, Concentration 99.9 uM, Number of replicates 2.0, Standard deviation 7.433905478836123 %",-9.18%
Cc1ccc(CN(C(=O)C2CCN(c3ccc(C=O)cc3)CC2)C2CC2)s1,inhibition,[1],27.6%
Cc1cc(CO)c2cccc(NC(=O)[C@@H](N)CCN)c2n1,inhibition,"PRVABC59, Concentration 49.95 uM, Number of replicates 2.0, Standard deviation 10.156724992387474 %",7.81%
same,inhibition,"PRVABC59, Concentration 99.9 uM, Number of replicates 2.0, Standard deviation 27.740304464442595 %",6.58%
CC(=O)N[C@@H](CCCCN)C(=O)Nc1cccc2c(Cl)cc(C)nc12,inhibition,"PRVABC59, Concentration 49.95 uM, Number of replicates 2.0, Standard deviation 3.802363243631691 %",19.9%
same,inhibition,"PRVABC59, Concentration 99.9 uM, Number of replicates 2.0, Standard deviation 2.8723353743500515 %",37.2%
Cc1cc(CO)c2cccc(NC(=O)Cc3cccc(CN)c3)c2n1,inhibition,"PRVABC59, Concentration 49.95 uM, Number of replicates 2.0, Standard deviation 2.002239649301327 %",8.36%
same,inhibition,"PRVABC59, Concentration 99.9 uM, Number of replicates 2.0, Standard deviation 0.9082841415474754 %",22.1%
Cc1cc(CO)c2cccc(Cc3ccccc3NC(=O)c3nc(N)n[nH]3)c2n1,inhibition,"PRVABC59, Concentration 49.95 uM, Number of replicates 2.0, Standard deviation 1.1858913556413317 %",-1.17%
same,inhibition,"PRVABC59, Concentration 99.9 uM, Number of replicates 2.0, Standard deviation 1.6592298829189325 %",2.56%
CC(=O)N[C@@H](CCCN)C(=O)Nc1cccc2c(Cl)cc(C)nc12,inhibition,"PRVABC59, Concentration 99.9 uM, Number of replicates 2.0, Standard deviation 3.96053156793845 %",2.63%
Cc1cc(CO)c2cccc(NC(=O)c3nc(N)n[nH]3)c2n1,inhibition,"PRVABC59, Concentration 49.95 uM, Number of replicates 2.0, Standard deviation 1.6810779662500097 %",28.9%
same,inhibition,"PRVABC59, Concentration 99.9 uM, Number of replicates 2.0, Standard deviation 2.6897269039186593 %",60.8%
Cc1cc(Cl)c2cccc(NC(=O)CCN)c2n1,inhibition,"PRVABC59, Concentration 49.95 uM, Number of replicates 2.0, Standard deviation 0.2024559271573544 %",95.1%
same,inhibition,"PRVABC59, Concentration 99.9 uM, Number of replicates 2.0, Standard deviation 0.15816464699422608 %",91.2%
Cc1cc(CO)c2cccc(NC(=O)CCN)c2n1,inhibition,"PRVABC59, Concentration 49.95 uM, Number of replicates 2.0, Standard deviation 0.34164167967973086 %",58.9%
same,inhibition,"PRVABC59, Concentration 99.9 uM, Number of replicates 2.0, Standard deviation 0.25939261057290325 %",94.2%
Cc1cc(CO)c2cccc(Cc3cccc(NC(=O)c4nc(N)n[nH]4)c3)c2n1,inhibition,"PRVABC59, Concentration 49.95 uM, Number of replicates 2.0, Standard deviation 3.2981012364268594 %",-0.767%
same,inhibition,"PRVABC59, Concentration 99.9 uM, Number of replicates 2.0, Standard deviation 3.2421151330326254 %",4.54%
O=C(Nc1c(Cl)cncc1Cl)c1cc(Cl)ccc1NS(=O)(=O)c1ccc(Oc2ccccc2Cl)cc1,inhibition,[2],22%
O=Cc1ccc(N2CCC(C(=O)NC[C@@H](c3ccc(Cl)cc3)N3CCCC3)CC2)cc1,inhibition,[1],18.7%
O=Cc1ccc(N2CCC(C(=O)Nc3nc4cc(Cl)ccc4s3)CC2)cc1,inhibition,[1],22.7%
CN1CCN(c2ccccc2NC(=O)C2CCN(c3ccc(C=O)cc3)CC2)CC1,inhibition,[1],22.1%
O=C(Nc1cccc2cccnc12)C1CCNCC1,inhibition,"PRVABC59, Concentration 49.95 uM, Number of replicates 2.0, Standard deviation 0.5440976068370852 %",42.6%
same,inhibition,"PRVABC59, Concentration 99.9 uM, Number of replicates 2.0, Standard deviation 0.5440976068370852 %",92%
N[C@@H]1CCCC[C@H]1C(=O)Nc1cccc2cccnc12,inhibition,"PRVABC59, Concentration 99.9 uM, Number of replicates 2.0, Standard deviation 1.8980185851288 %",-8.2%
CC(=O)N[C@@H](CCCN)C(=O)Nc1cccc2cccnc12,inhibition,"PRVABC59, Concentration 49.95 uM, Number of replicates 2.0, Standard deviation 1.6196420224622259 %",19.2%
same,inhibition,"PRVABC59, Concentration 99.9 uM, Number of replicates 2.0, Standard deviation 2.0688397621434533 %",38.7%
O=C(c1cc(Cl)ccc1NS(=O)(=O)c1ccc(Oc2ccccc2Cl)cc1)N1CCC(O)(c2ccc(Cl)cc2)CC1,inhibition,[2],26.1%
